# Source: PubChem (National Center for Advancing Translational Sciences (NCATS))
# Pf growth 48h = inhibits P. falciparum growth in the first generation, 48 h; Potency, µM (top dose mostly 28.7 µM), hits mostly inhibitors; 5.9% of 310,000 active; P. falciparum luciferase growth in erythrocytes, 48 h
#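 Luciferase-expressing P. falciparum in infected erythrocytes (2% hematocrit, 0.1% parasitemia final) in RPMI 1640/0.5% Albumax were exposed to compound for 48 hours at 37 C, 5% CO2; growth read as luminescence.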
# Pf growth 96h = P. falciparum growth inhibition at 96 hour, primary screen for plastid delayed-death inhibitors; P. falciparum luciferase reporter growth, 96 h; Potency, µM (titrated, usually from 28.7 µM), actives largely listed as inhibitors; 6.9% of 320,000 active
#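 P. falciparum expressing integrated firefly luciferase, in erythrocytes at 2% hematocrit, 0.05% parasitemia, incubated with compounds 96 h at 37 C, 5% CO2. Growth inhibition read as loss of luminescence; two-generation exposure targets delayed-death apicoplast inhibitors.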
# AmpC inh no detg = inhibitors of E. coli AmpC beta-lactamase without detergent | P00811 | AmpC nitrocefin hydrolysis, absorbance 480 nm, 0.0001% Triton | Potency, µM (titrated, usually from 57.1 µM), hits mostly inhibitors | 0.52% of 330,000 active | AID 485341; note: nearly all actives have a fitted effect of over 20% in size
# Target sequence (P00811 whole entry, looked up): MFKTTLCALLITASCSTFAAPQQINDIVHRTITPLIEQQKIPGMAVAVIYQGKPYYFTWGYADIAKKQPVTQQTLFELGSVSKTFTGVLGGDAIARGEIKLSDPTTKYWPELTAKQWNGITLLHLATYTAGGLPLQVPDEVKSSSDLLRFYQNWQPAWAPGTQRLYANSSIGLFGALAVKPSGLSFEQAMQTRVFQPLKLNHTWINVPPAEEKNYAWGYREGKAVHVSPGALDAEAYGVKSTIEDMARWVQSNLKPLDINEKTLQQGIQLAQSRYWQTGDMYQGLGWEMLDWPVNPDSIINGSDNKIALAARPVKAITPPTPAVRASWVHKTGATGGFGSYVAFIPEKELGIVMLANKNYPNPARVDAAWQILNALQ
#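 AmpC (5.3 nM in the dispensed reagent) in 20 mM phosphate pH 7.0 with 0.01% (detergent screen) or 0.0001% Triton X-100 was preincubated with compounds for 15 min at room temperature. Nitrocefin was then added from an 800 uM solution, and hydrolysis was followed at 480 nm.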
# Sm TGR block = inhibitors of Schistosoma mansoni thioredoxin glutathione reductase; AID 485364; purified TGR, DTNB reduction, TNB absorbance 405 nm; Potency, µM (highest dose often 114 µM), hits mostly inhibitors; Q962Y6; 3% of 360,000 active; note: nearly all actives have a fitted effect of over 60% in size
#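 Kinetic colorimetric format: TGR-catalysed, NADPH-driven DTNB reduction monitored via TNB absorbance. Enzyme dispensed at 20 nM; compound exposure 15 min at room temperature before reaction start.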
# AmpC inh detg = inhibitors of E. coli AmpC beta-lactamase with detergent; 0.041% of 370,000 active; Potency, µM (series often up to 114 µM), actives largely listed as inhibitors; AmpC hydrolysis of nitrocefin, absorbance 480 nm, 0.01% Triton; P00811; AID 485294; note: nearly all actives have a fitted effect of over 25% in size
#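 20 mM phosphate pH 7.0 + 0.01% (detergent screen) or 0.0001% Triton X-100; 5.3 nM AmpC reagent; cpd preinc 15 min RT; nitrocefin (800 uM stock) to start; A480 q20 s × 4 min; Activity was normalised to no-enzyme and no-compound control wells.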
# SARS PLpro yeast = SARS-CoV PLP inhibition in yeast; Potency, µM (highest dose often 32.9 µM), hits mostly activators; AID 485353; 0.19% of 330,000 active; S. cerevisiae expressing SARS-CoV PLpro, growth rescue; calls by dose curve; note: nearly all actives have a fitted effect of over 55% in size
# Numbers stand for hits; – = inactive; ? = inconclusive; · = not tested or not shown; ! = not confirmed by another sample; [ ] = remark or other dose. Compounds with a hit are over-represented: about 12% of the library has one in this group of screens. Unless noted, calls come from the whole dose curve; as a rule, active = well fitted curve in the direction sought with a large enough effect; inconclusive = small, poorly fitted or top-dose-only effect, or another doubt; inactive = no such curve, though single readings can be large; an effect the other way counts as inactive or inconclusive.
SMILES,Pf growth 48h,Pf growth 96h,AmpC inh no detg,Sm TGR block,AmpC inh detg,SARS PLpro yeast
CC(C)c1ccc(OCC(O)CNC(C)c2ccccc2)cc1 (stereo not drawn),4.7µM,?,–,–,–,–
Cc1ccc(-c2c(C(=O)N/N=C/c3cccs3)nnn2-c2nonc2N)cc1,?,1.2µM,–,–,–,–
CCOc1ccc(NC(=O)Cn2cc(C(=O)C3CC3)c3ccccc32)cc1,–,5.9µM,–,–,–,–
COc1cccc(NC(=O)CC2Nc3cc(C)c(C)cc3NC2=O)c1 (stereo not drawn),·,·,·,–,–,·
CCc1ccc2[nH]c(=O)c(CN(CCCN3CCOCC3)C(=O)Nc3ccc(F)cc3)cc2c1,?,–,–,–,–,–
Cc1nc(C)c(-c2ccc(SCC(=O)Nc3ccc(Br)cc3)nn2)s1,·,·,·,–,–,·
COc1cc(-c2cc3nc(C)c(C)c(=O)n3[nH]2)cc(OC)c1OC,10.4µM,–,–,–,–,–
COC(=O)N1CCN(c2ccc(OC)cc2)CC1,–,·,–,–,?,–
C/C(=N\NC(=O)c1ccn(C)n1)c1ccc(NC(=O)C2CCC2)cc1,–,–,–,–,–,?
Cc1ccccc1C[n+]1cccc2ccccc21,0.37µM,?,–,–,–,–
CCN(CC)CCNc1ncnc2c1sc1nc(N3CCCC3)c3c(c12)CC(C)(C)OC3,10.4µM,–,–,–,–,–
CN1CCN(C(=O)C2=C[C@H](c3csc4ccccc34)C[C@H](OCCCCO)O2)CC1,–,–,–,39.8µM,–,–
COC(=O)N1C(=O)[C@@](c2ccc(OC)cc2)(C(C)C)N1C(=O)OC,–,–,–,28µM,–,–
O=C(NCc1ccc2c(c1)CCN2C(=O)c1ccccc1)Nc1cccc(C(F)(F)F)c1,·,·,·,–,–,·
CCN1CCc2nc(NC(=O)CC(c3ccccc3)c3ccccc3)sc2C1,5.86µM,10.4µM,–,?,–,–
Cn1c(=O)c2c(nc(Br)n2Cc2ccc3ccccc3c2)n(C)c1=O,·,5.2µM,–,–[11.4 µM],?,–
COc1cccc(Nc2nc3cc(OC)ccc3cc2C#N)c1,–,5.22µM,–,–,–,–
CN1C(=O)C(=Cc2cccnc2)C(=O)N(C)C1=O,–,–,–,–,–,–
Cc1ccc(CN2C3CCCC2CC(NC(=O)Nc2cccc(F)c2)C3)cc1 (stereo not drawn),1.9µM,–,–,–,–,–
COc1ccccc1NC(=O)N1CCN(c2ccnc3cc(Cl)ccc23)CC1,2.08µM,2.62µM,–,–,–,–
O=C(NCc1ccccn1)c1cc2n(n1)C(C(F)(F)F)CC(c1ccco1)N2 (stereo not drawn),–,·,–,39.8µM,–,–
CCOc1ccc2c(c1)c(C(C)=O)c(C)n2Cc1ccco1,–,–,–,10µM,–,–
CC(NCC(O)COCCC12CC3CC(CC(C3)C1)C2)c1ccccc1 (stereo not drawn),5.2µM,–,–,·,–,–
CC(C)(C)c1ccc(-c2nc(SCC(=O)Nc3ccc(Cl)cc3)[nH]c(=O)c2C#N)cc1,·,·,·,–,–,·
O=C(C1CCN(c2nnc(N3CCCC3=O)s2)CC1)N1CCN(Cc2ccc3c(c2)OCO3)CC1,?,?,–,–,?,–
SMILES,Pf growth 48h,Pf growth 96h,AmpC inh no detg,Sm TGR block,AmpC inh detg,SARS PLpro yeast
CCOC(=O)/C(=C\c1cccnc1)C(=O)c1cc(C(C)=O)c(Nc2ccccc2)s1,?,·,–,20µM,–,–
O=C1Nc2ccc(Br)cc2C1(O)c1ccccc1 (stereo not drawn),6.57µM,?,–,–,?,–
CC1=NN(C(=O)c2ccc(Br)cc2)C(O)(C(F)(F)OC(F)(F)F)C1 (stereo not drawn),4.7µM,?,–,–,–,–
Cc1ccc(C)c(CN2CCCN(CC(=O)Nc3ccc(C)c(C)c3)S2(=O)=O)c1,·,·,·,–,–,·
O=C(NCCc1ccccc1)c1ccc(CS(=O)Cc2ccc(Cl)cc2)o1 (stereo not drawn),–,–,–,35µM!,–,–
Cc1cc(Cl)ccc1OC(C)C(=O)O (stereo not drawn),–,–,–,–,?,–
CCCCOc1ccc(/C=N/NC(=S)Nc2cc(C)ccc2C)cc1,·,–,–,–,–,–
CNC(=O)c1c(NC(=O)c2cc(=O)c3ccccc3o2)sc2c1CCC2,·,·,·,–,–,·
Fc1cccc(CSc2ccc(-c3ccco3)nn2)c1,–,–,–,31.6µM,–,–
O=C(OCc1cc(=O)n2nc(-c3cccs3)sc2n1)c1ccccc1Cl,·,·,·,–,–,·
Cc1c(C(=O)NCc2ccc(F)cc2)c(-c2ccccc2)nn1-c1ccccc1,·,5.9µM,–,–,–,–
COc1cc(OC)c2cc(C(=O)N/N=C/c3ccccc3O)[nH]c2c1,·,4.65µM,–,–,–,–
O=C(O)CCc1ccc(-c2ccccc2)n1NC(=O)c1ccco1,–,–,–,?,–,–
COc1cc(-c2noc(-c3cccc(Cl)c3)n2)cc(OC)c1OC,–,14.7µM,–,–,–,–
CCOC(=O)C1(Cc2cccc(OC)c2)CCN(Cc2cccc3cnccc23)CC1,3.7µM,?,–,–,–,–
Clc1nc(-c2ccccc2)c2ccccc2n1,–,?,–,–,–,–
Cc1ccc(C2C=C(c3ccccc3)Nc3nc(NS(C)(=O)=O)nn32)cc1 (stereo not drawn),·,·,·,?,–,·
CC(C)(C)OC(=O)NCCCCCc1nnc(SCc2cccc(F)c2)o1,?,–,–,–,–,–
Fc1ccc(CSc2ccc(-c3ccco3)nn2)cc1,–,–,–,44.7µM,–,–
CCOc1ccc(Br)cc1S(=O)(=O)Nc1ccccc1N1CCOCC1,8.28µM,·,–,–,–,–
COc1ccc(/C(N)=N/OC(=O)c2cccc([N+](=O)[O-])c2C)cc1,?,–,–,·,–,–
CCC1=NN(C(=O)c2ccc(Br)cc2)C(O)(c2ccc(C)cc2)C1 (stereo not drawn),–,–,–,–,–,–
C[C@H]1CCC/C=C/[C@@H]2C[C@H](O)C[C@H]2[C@H](O)/C=C/C(=O)O1,2.1µM,2.9µM,–,?,–,·
O=C(NC(=S)NCC1CCCO1)c1ccc(Cl)cc1 (stereo not drawn),–,–,–,–,–,–
CC(=O)c1cccc(NC(=O)CSc2ccc(-c3sc(C)nc3C)nn2)c1,–,13.1µM,–,–,–,–
CCN(C(=O)CN1CCCCCC1)c1c(N)n(Cc2ccccc2)c(=O)[nH]c1=O,·,·,–,·,·,–
CC1C/C(=C\c2cccnc2)C(=O)/C(=C/c2cccnc2)C1 (stereo not drawn),3.7µM,–,–,?,–,–
